PfHsp90 set2: growth inhibition of PfHsp90-expressing yeast, primary screen, antimalarial PfHsp90 inhibitor project, S. cerevisiae, BacTiter-Glo luminescence, single point, set 2; BacTiter-Glo ATP, 48 h; yeast lacking PDR1 and PDR3 efflux regulators; inhibition, % at 9.4 µM; 0.32% of 310,000 active; AID 504621, 2011;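 active means every replicate shows inhibition above about 80%, whatever the replicate mean, limit read from the data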
tim10-1 inh: growth inhibitors of tim10-1 mutant yeast, primary screen, luminescence, uHTS; 2.2% of 330,000 active; inhibition, % at 20 µM; S. cerevisiae tim10-1 ts strain growth, BacTiter-Glo, 24 h; AID 463190, 2010;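 active means inhibition of at least 40%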;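 further: mutant grown at 25 °C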
tim23-1 inh: growth inhibitors of tim23-1 mutant yeast, primary screen, luminescence, uHTS; S. cerevisiae tim23-1 growth, BacTiter-Glo luminescence, 24 h; 1.3% of 330,000 active; inhibition, % at 20 µM;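 active means growth inhibition of the mutant yeast at or above 50%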;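 further: temperature-sensitive mutant grown at 25 °C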
NALP3 yeast inh: NALP3 inflammasome inhibitors in reconstituted yeast, primary screen, luminescence, uHTS; Yeast reconstituted NLRP3/ASC/caspase-1, beta-gal luminescence, 24 h; inhibition, % at 10 µM; 0.39% of 330,000 active; AID 2825, 2010;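 active means inhibition of 50% or more; inactive means inhibition below 50%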
TIM10 inh: growth inhibitors of isogenic TIM10 control yeast, primary screen, counter-screen for tim10-1 yeast inhibitor project, luminescence, uHTS; S. cerevisiae TIM10 strain growth, BacTiter-Glo luminescence, 24 h; inhibition, % at 10 µM; 1.4% of 330,000 active;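 active means inhibition of 40% or more at the single tested concentration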;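 further: wild-type TIM10 isogenic control strain grown at permissive 25 °C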
SKKanGAS inh: S. pyogenes SKKanGAS growth inhibitors in kanamycin, primary screen, streptokinase expression inhibitor project, SKKanGAS strain, BacTiter-Glo luminescence. 6 h. inhibition, % at 7.5 µM. 1.3% of 300,000 active. AID 1662, 2009;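 active means mean replicate score, as percent of positive control median, at least 50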;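 further: strain carries kanamycin resistance gene driven by streptokinase promoter and grows in 40 µg/ml kanamycin; loss of luminescence reflects streptokinase promoter inhibition or plain growth inhibition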
tim10-1 confirm: growth inhibitors of tim10-1 mutant yeast, confirmation, single concentration, luminescence, S. cerevisiae; inhibition, % at 20 µM; S. cerevisiae tim10-1 ts strain growth, BacTiter-Glo, 24 h; 56% of 7,400 active; AID 463213, 2010; shares compounds with tim10-1 inh;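 active means inhibition of yeast growth at or above a set limit in either of two repeat tests at 20 µM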;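 further: tim10-1 mutant grown at permissive 25 °C to find synthetic lethal compounds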
Large screens that a line does not name were inactive (follow-up assays come after a bar, where shown). In the library only some 4.6% were active in any assay of this set; here they are far more common.

COc1ccccc1-c1nc(C#N)c(N2CCc3ccccc3C2)o1	tim10-1 inh 40 | tim10-1 confirm 32
CCCCOc1ccc(C(=O)C(CN2CCOCC2)c2ccccc2)cc1 (configuration not stated)	tim10-1 inh 44.4 | tim10-1 confirm 34.5
Cn1c(=O)c2c([nH]c(OCc3ccc(Cl)cc3Cl)[n+]2Cc2ccc(F)cc2)n(C)c1=O	none
CCCOc1ccc(C(=O)C(CN2CCCC2)c2ccccc2)cc1 (configuration not stated)	none (no result: tim10-1 inh, tim23-1 inh, NALP3 yeast inh, TIM10 inh)
COc1cccc(/C=N/n2c(C)nc3ccccc32)c1OC	tim10-1 inh 44 | tim10-1 confirm inactive
COc1cc(/C=C/C(=O)N2C(=O)c3cccc(N)c3C2=O)cc(OC)c1OC	tim10-1 inh 43.2 | tim10-1 confirm inactive
COc1cccc(/C=N/n2c(N)c(S(=O)(=O)c3cccs3)c3nc4ccccc4nc32)c1	none
CCCCNC(=S)N=Nc1c(O)[nH]c2ccccc12	tim10-1 inh 47 | tim10-1 confirm 41
CC(C)(C)Nc1nc(Cl)nc(NC(C)(C)C)n1	tim10-1 inh 44 | tim10-1 confirm inactive
Cc1ccccc1-n1c(SCc2ccccn2)nc2n[nH]c(C)c2c1=N	tim10-1 inh 40.2 | tim10-1 confirm 38.4
COc1ccc(-c2cc(C3CCN(C(=O)OC(C)(C)C)CC3)[nH]n2)cc1	tim10-1 inh 44 (no result: PfHsp90 set2) | tim10-1 confirm 39
CCCCSCCCNC(=O)Nc1ccc(C)c(C)c1	tim10-1 inh 47 (no result: PfHsp90 set2) | tim10-1 confirm inactive
CSc1ccc(/C=C/C(=O)OCC(=O)NC2CC2)cc1	none (no result: SKKanGAS inh)
CC(C)CNC(=S)Nc1ccc(Oc2ccccc2)cc1	tim10-1 inh 43 | tim10-1 confirm inactive
CCOc1ccc(Nc2ncnc3c2cnn3Cc2ccccc2)cc1	tim10-1 inh 41.0 | tim10-1 confirm 36.9
CCCc1cc(C(=O)NNC(=S)Nc2cccc(C)c2)cs1	tim10-1 inh 47 | tim10-1 confirm inactive
C/C(=N\NS(=O)(=O)c1ccc(C(C)(C)C)cc1)c1ccccc1	tim10-1 inh 42 | tim10-1 confirm 43
O=[N+]([O-])c1ccc(/C=C/c2ccc3cccc([N+](=O)[O-])c3n2)cc1	tim10-1 inh 45.3 | tim10-1 confirm inactive
COc1cc2ccccc2cc1C(=O)N(CCN(C)C)c1nc2ccc(C)cc2s1	tim10-1 inh 42 | tim10-1 confirm inactive
O=c1c2ccccc2oc2cc(-c3ccc4cc[nH]c4c3)ccc12	none (no result: SKKanGAS inh)
CN1CCN(S(=O)(=O)c2cccc(C(=O)Nc3cc(Cl)ccc3N3CCOCC3)c2)CC1	none
Cc1nc2ccccc2c2oc(C(=O)N3CC(C)CC(C)C3)cc12 (configuration not stated)	tim10-1 inh 52 | tim10-1 confirm inactive
CC(C)NC(=O)Nc1cccc2c1O[C@H](CN(C)C(=O)Nc1ccccc1)[C@@H](C)CN([C@H](C)CO)C2=O	none (no result: SKKanGAS inh)
CCSc1ncnc2sc3c(c12)CCC3	none
O=C(C1CCCN1S(=O)(=O)c1ccc(Cl)cc1)N1CCCCC1 (configuration not stated)	none
Cc1cnccc1CN(C)Cc1cn(C)nc1-c1ccc(Oc2ccccc2)cc1	tim10-1 inh 40 | tim10-1 confirm inactive
CCN(CC)S(=O)(=O)c1ccc(/C=C/C(=O)NC2CCCCC2)cc1	tim10-1 inh 44 | tim10-1 confirm inactive
CC(/C=C/c1ccc2c(c1)OCO2)=N/NC(=O)c1ccncc1	none
CCOc1cc(S(=O)(=O)Nc2ccc(CC)cc2)ccc1Cl	tim10-1 inh 59 (no result: PfHsp90 set2) | tim10-1 confirm inactive
CCC(=O)NC(=S)Nc1ccc(N2CCN(C(=O)c3ccc(Cl)cc3)CC2)cc1	none
O=C(c1cc2c(s1)CCCC2)N1CCN(S(=O)(=O)c2ccccc2C(F)(F)F)CC1	tim10-1 inh 41.4 | tim10-1 confirm inactive
CC(C)c1ccc(NC(=O)Nc2cc3sccc3n2C)cc1	tim10-1 inh 42 | tim10-1 confirm inactive
O=C1c2ccccc2S(=O)(=O)N1CC(O)Cn1ccc2ccccc21 (configuration not stated)	tim10-1 inh 41.8 | tim10-1 confirm inactive
O=C(CNS(=O)(=O)c1ccc(Cl)c(C(F)(F)F)c1)NC1CCCCC1	none (no result: SKKanGAS inh)
COc1ccc(C(O)(C2CCCCC2)C(CN2CCOCC2)c2ccccc2)cc1 (configuration not stated)	none
CCOc1ccc(C(=O)NC(=S)N2CCN(c3ccc(C(F)(F)F)cc3[N+](=O)[O-])CC2)cc1	none
O=C(CN1CCN(C(=O)C2CCCO2)CC1)Nc1ccc(Cl)c(Cl)c1 (configuration not stated)	none
O=C(N/N=C/c1ccc(O)c(O)c1)NC12CC3CC(CC(C3)C1)C2	none
O=C(COc1ccc(Cl)cc1Cl)NC(=S)Nc1ccccc1C(=O)O	none (no result: PfHsp90 set2)
CC(Cc1c[nH]c2ccccc12)C(=O)N1CCN(c2ccccc2F)CC1 (configuration not stated)	tim10-1 inh 97 | tim10-1 confirm inactive
COc1ccc(Cn2nnnc2CN2CCC(c3nc4ccccc4s3)CC2)cc1	tim10-1 inh 41 | tim10-1 confirm inactive
COC(=O)c1ccccc1NC(=O)N1CCN(Cc2ccco2)CC1	none
CC1=Nc2cc(C(=O)NCc3ccco3)ccc2Sc2ccc(C)cc21	tim10-1 inh 44 | tim10-1 confirm inactive
N/C(CCS(=O)(=O)c1ccc(Cl)cc1)=N\OC(=O)c1ccc(Cl)cc1	none
COc1ccc(-n2ncc3c(N4CCN(Cc5ccccc5)CC4)ncnc32)cc1	tim10-1 inh 45.5 | tim10-1 confirm inactive
O=C(O)c1cc2ccc3cccc4ccc(c1)c2c34	tim10-1 inh 42.7 | tim10-1 confirm inactive
CCOC(=O)C1CCN(C(=O)c2cc3c(OC)c(OC)c(OC)cc3[nH]2)CC1	none
CCCCCC(=O)N1CCCC(c2nc(-c3ccc(OC)cc3)no2)C1 (configuration not stated)	none
N#CCCN1CCN(C(=S)c2ccc(-c3ccc(Cl)cc3)o2)CC1	tim10-1 inh 45 (no result: PfHsp90 set2) | tim10-1 confirm inactive
Cc1ccc(NC(=O)C(C)SCC(=O)Nc2ccc(F)cc2)cc1S(=O)(=O)N1CCOCC1 (configuration not stated)	none

Screening results from PubChem.
